In the library only some 7.5% were active in any assay of this set; here they are far more common.
NPC1 prom act = activators of NPC1 promoter; Huh7 NPC1 promoter luciferase reporter, 24 h; Potency, µM (titrated, usually from 9.22 µM), usual class: activators; 2.4% of 320,000 active; note: nearly all actives have a fitted effect of over 60% in size
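Huh7 cells stably carrying NPC1 promoter–luciferase, plated in Opti-MEM with 10% FBS for 2 h, were exposed to compound in DMSO for 24 h at 37 °C; luciferase reagent was added for 10 min and luminescence read.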
FLuc counter = counter-screen for miR-21 project: firefly luciferase inhibitors or activators | P08659 | purified FLuc, Km substrates, luminescence inhibition | Potency, µM (highest dose often 57.5 µM), usual class: inhibitors | 6.9% of 360,000 active | AID 588342; note: nearly all actives have a fitted effect of over 55% in size
Target sequence (P08659 whole entry, looked up): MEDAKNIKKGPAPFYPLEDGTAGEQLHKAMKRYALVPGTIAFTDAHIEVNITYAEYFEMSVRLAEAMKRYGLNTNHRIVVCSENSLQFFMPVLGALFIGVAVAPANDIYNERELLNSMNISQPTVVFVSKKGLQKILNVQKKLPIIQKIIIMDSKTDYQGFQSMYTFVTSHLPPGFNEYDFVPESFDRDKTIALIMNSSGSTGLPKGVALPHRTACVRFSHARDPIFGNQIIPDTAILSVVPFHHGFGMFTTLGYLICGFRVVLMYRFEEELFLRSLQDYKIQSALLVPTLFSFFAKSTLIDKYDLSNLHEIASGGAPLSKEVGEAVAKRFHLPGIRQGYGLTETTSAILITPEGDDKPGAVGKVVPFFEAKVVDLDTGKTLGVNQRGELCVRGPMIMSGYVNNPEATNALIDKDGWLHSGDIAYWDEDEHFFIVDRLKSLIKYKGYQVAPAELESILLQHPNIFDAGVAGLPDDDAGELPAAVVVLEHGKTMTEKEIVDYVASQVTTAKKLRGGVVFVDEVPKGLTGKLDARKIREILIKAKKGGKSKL
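Purified P. pyralis luciferase, 10 nM final, with Km-level 10 uM D-luciferin and 10 uM ATP in 50 mM Tris acetate pH 7.5, 10 mM Mg acetate, 0.01% Tween-20, 0.05% BSA; 6-point qHTS titration about 60 µM downward; luminescence read.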
ELG1 genotoxic = genotoxicity induction in ELG1-luciferase HEK293T cells. 1.3% of 330,000 active. Potency, µM (top dose mostly 46 µM), actives largely listed as activators. AID 504466. HEK293T ELG1-luciferase reporter, luminescence, 16 h; note: nearly all actives have a fitted effect of over 60% in size
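After overnight (16 hr) compound treatment at 37 °C, ELG1-luciferase HEK293T cells were lysed with ONE-Glo; luminescence quantified 30 min later at room temperature.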
Rab9 prom act = Rab9 promoter activation; AID 485297; Huh7 Rab9 promoter-luciferase reporter, luminescence, 24 h; 2.8% of 320,000 active; Potency, µM (doses to about 9.22 µM), hits mostly activators; note: nearly all actives have a fitted effect of over 60% in size
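Luminescence from Amplite-detected luciferase (10 minutes, ambient) reports Rab9 promoter activation. Before that, stable Rab9-luciferase Huh7 cells (1500/well, reduced-serum OP-MEM I plus 10% FBS) were exposed to compound for 24 hours at 37C.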
SMN2 splice enh = increases expression of the SMN2 splice variant; HEK293 SMN2-luciferase splicing reporter, luminescence, 30-36 h; Potency, µM (doses to about 46.1 µM), most hits filed as activators; 2.8% of 210,000 active; AID 1458; note: nearly all actives have a fitted effect of over 55% in size
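qHTS luciferase splicing reporter: luminescence rises when SMN2 exon 7 is included in transfected HEK293 cells. Compound exposure lasted 30-36 h at 37C, with 4.5 mM final sodium butyrate as control, followed by a ONE-Glo read.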
Hits are given with their value; i = inactive; ? = inconclusive; nt = no result given; [ ] = remark or other dose. Calls come from the whole dose curve; as a rule, active = well fitted curve in the direction sought with a large enough effect; inconclusive = small, poorly fitted or top-dose-only effect, or another doubt; inactive = no such curve, though single readings can be large; an effect the other way counts as inactive or inconclusive.

SMILES | NPC1 prom act | FLuc counter | ELG1 genotoxic | Rab9 prom act | SMN2 splice enh
O=C(/C=C/c1ccccc1)NC(=S)Nc1ncccn1 | i | 16.9µM | i | i | nt
COc1ccccc1C(=O)Nc1nc2ccccc2s1 | 2.2µM | 0.11µM | ? | ? | nt
Nc1nc(N)c2[nH]c(-c3ccccc3)nc2n1 | i | ? | ? | i | nt
CCN(CC(=O)NC(C)(C)C)C(=O)CCl | i | i | i | i | i
COC(=O)N[C@@H](c1ccc(Br)cc1)C(C(=O)OC)C(=O)OC | nt | nt | nt | nt | i
CCOc1ncccc1C(=O)OC(C)C(=O)Nc1ccc(N2CCOCC2)cc1 (stereo not drawn) | nt | nt | i | nt | nt
N#CC1(c2nc3ccccc3[nH]2)CC1c1ccc2c(c1)OCO2 (stereo not drawn) | i | 19µM | i | i | i
C=CCN1C(=O)/C(=C\c2ccc(OC(=O)c3ccco3)c(OC)c2)SC1=S | i | i | i | i | i
CCCCc1nc2cc(C(=O)N3CCC(O)CC3)ccc2o1 | 1.6µM | 11µM | ? | 2µM | nt
c1ccc(-c2nnc(-c3ccncc3)o2)cc1 | ? | ? | i | 3.2µM | i
CCc1ccc(NC(=O)c2ccc3c(O)c(S(=O)(=O)c4ccccc4)c(=O)[nH]c3c2)cc1 | nt | 4.26µM | nt | nt | nt
COc1ccc(-c2cn3nc(N4CCCC(C(=O)Nc5ccc(Cl)cc5C)C4)sc3n2)cc1 (stereo not drawn) | nt | i | nt | nt | nt
O=CNc1ccccc1 | i | i | i | i | i
Cc1ccc(-n2ncc3c(NCCCn4ccnc4)ncnc32)cc1 | nt | 12µM | nt | nt | nt
Cc1ccc(-c2cccc(OC(=O)c3ccccc3F)c2)cc1 | i | 5.4µM | i | i | i
Cc1ccc(CSCC(=O)Nc2ccccc2C(=O)O)cc1 | 3.55µM | 12µM | i | 2.82µM | nt
Cc1cc(C)cc(NC(=S)NCc2cccn2C)c1 | i | i | i | i | i
CCC(=O)Nc1ccc2c(c1)ncn2-c1ccc(C)cc1 | 2.2µM | 8.5µM | ? | 2.5µM | 8.9µM
O=C(CSc1ccc2ccccc2n1)N/N=C/c1ccccc1O | i | ? | i | i | nt
NCC(=O)Nc1ccccc1 | nt | nt | nt | nt | i[9.22 µM]
CCCn1c(SC(C(=O)Nc2cccc(OC)c2)c2ccccc2)nc2ccccc2c1=O (stereo not drawn) | i | i | i | i | i
Cc1cc(F)ccc1S(=O)(=O)N1CCCOC1CNC(=O)C(=O)NCc1ccncc1 (stereo not drawn) | i | i | i | i | nt
O=[N+]([O-])c1ccccc1N/N=C/c1cc2ccccc2nc1Cl | ? | ? | ? | ? | i
Cc1noc(C)c1CSc1nc2ccccc2c(=O)n1-c1ccc(F)cc1F | i | i | i | i | 11µM
COc1ccc(C(=O)NC(=S)Nc2ccc(N3CCCC3)cc2)cc1 | i | i | i | i | i
SMILES | NPC1 prom act | FLuc counter | ELG1 genotoxic | Rab9 prom act | SMN2 splice enh
CC(C)(C)N(Cc1ccccc1)C(=O)CN1C(=O)NC2(CCCCCC2)C1=O | i | i | i | i | nt
COc1ccc(OCc2cc(C(=O)NC(C)Cc3ccccn3)no2)c(Cl)c1 (stereo not drawn) | i | 12µM | i | i | nt
CC(=O)c1ccc(NC(=O)Nc2ccncc2)cc1 | i | i | i | i | i
CCC(C)NC(=O)Cn1c(COc2ccc(Cl)cc2Cl)nc2ccccc21 (stereo not drawn) | i | 6µM | ? | ? | 22µM
CCNc1ccccc1 | nt | nt | nt | nt | i
O=C(NC(=S)Nc1cccc2cccnc12)c1ccccc1 | ? | 7.6µM | i | ? | i
CCOc1ccc2nc(-c3cc(NC(C)=O)ccc3O)sc2c1 | ? | i | ? | i | nt
CSc1ccc(CN(C)CC(=O)Nc2c(F)cccc2F)cc1 | i | i | i | i | i
CCOc1ccc(NC(=O)c2cc3ccccc3cc2OC)cc1 | ? | 5.4µM | ? | ? | nt
O=C(Nc1nnc(-c2ccc3c(c2)CCCC3)o1)c1ccccc1Cl | i | 23.9µM | i | i | i
Cc1ccc(NC(=O)/C(C#N)=C/c2ccc(C(C)C)cc2)cc1C | nt | i | nt | nt | i
O=C(OC1Cc2c(O)cc(O)cc2OC1c1cc(O)c(O)c(O)c1)c1cc(O)c(O)c(O)c1 (stereo not drawn) | nt | nt | nt | nt | i
O=C(Nc1cnc2ccccn2c1=O)c1ccc(Cl)cc1 | 3.55µM | 15.1µM | ? | 2.24µM | 35.5µM
COc1cccc(/C=N/NC(=O)c2ccoc2C)c1O | i | 8.5µM | 21µM | i | nt
CCCCN(CC)C(=O)Cn1cc2c(n1)-c1c(oc(C(=O)N3CCCC3)c1C)CC2 | nt | i | nt | nt | nt
Cc1ccc2nc(-c3cccc(S(=O)(=O)N4CCCC4)c3)cn2c1 | i | 6.75µM | i | i | nt
NC(=O)c1ccccc1NS(=O)(=O)c1cccs1 | i | i | i | i | nt
O=C(c1ccccc1)c1nnc(-c2ccccc2F)o1 | i | 0.54µM | 16µM | i | i
Cn1c(SCC(=O)Nc2ccccc2)nnc1-c1ccc2nonc2c1 | i | i | i | i | nt
O=C(Nc1ccc(Br)cc1F)c1ccc2c(c1)OCCO2 | 0.282µM | 0.536µM | ? | 0.126µM | nt
CCC(=O)NC(=S)Nc1ccc(NC(=S)NC(=O)c2ccc(C)cc2)cc1 | i | i | ? | i | i
Cc1ccc(C(=O)Cn2nc(C(=O)O)c3ccccc3c2=O)cc1C | i | 6.7µM | i | i | nt
N/C(=N\OC(=O)Cc1ccccc1)c1ccccc1Cl | i | ? | i | i | i
CC(C)(C)c1ccc(C(=O)NCC(=O)N/N=C/c2ccccc2OCC(=O)O)cc1 | i | 17µM | i | i | i
Cc1cccc2sc(NC(=O)CSc3cn[nH]n3)nc12 | i | i | i | i | nt
SMILES | NPC1 prom act | FLuc counter | ELG1 genotoxic | Rab9 prom act | SMN2 splice enh
O=C(Nc1ccc(F)cc1Cl)c1ccc2c(=O)n3c(nc2c1)CCC3 | 3.16µM | i | i | 3.55µM | nt
CCN(CC)S(=O)(=O)c1cccc(-c2nc3n(n2)Cc2ccccc2-3)c1 | ? | 12µM | i | ? | i
CCOc1ccc(CCNC(=O)CN2C(=O)NC(CCSC)C2=O)cc1OCC (stereo not drawn) | i | i | i | i | i
Cc1ccc(SCc2nc3ccccc3[nH]2)cc1 | 2.2µM | 6µM | i | ? | ?
CC(=O)Oc1ccc(NC(=O)CSc2ccccc2)cc1 | i | ? | 15µM | i | ?
CCOC(=O)c1cc(-c2ccccc2)sc1NC(=O)C(C)(C)C | i | i | i | i | i
COc1cc(C(=O)N/N=C/c2sc(N3CCOCC3)nc2-c2ccccc2)cc(OC)c1OC | i | i | i | i | i
C=CCN(c1ccc(F)cc1)S(=O)(=O)c1cc(C(=O)OCC(=O)N(C)C2CCS(=O)(=O)C2)ccc1Cl (stereo not drawn) | i | i | i | i | nt
Fc1cccc(Cl)c1CSc1nnc(-c2ccncc2)o1 | ? | 15.1µM | ? | 4.47µM | nt
COC(=O)/C(=C\C=C\c1ccccc1)NC(=O)c1ccccc1 | i | ? | i | i | i
